CHX counter = counter-screen for Shiga toxin inhibitors: cycloheximide protein synthesis inhibition; cell reporter, cycloheximide protein synthesis inhibition counterscreen; max response, %; 300,000 compounds, 12% hits; in the data active = max response mostly above about 13%, no sharp cut-off; inactive = mostly below about 14%; also: read at 38.3 µM for the half of the compounds with a filed dose; 0% is about no effect
LmPK inh = inhibitors of Leishmania mexicana pyruvate kinase | Q27686 | purified LmPK, Kinase-Glo ATP luminescence, 1 h | Potency, µM (highest dose often 57.5 µM), inactives show top-dose activity change, negative = inhibition, usual class: inhibitors | 290,000 compounds, 0.37% hits; also: potency is read from the fitted curve at half-maximal effect; % is scaled to controls: 0 for no effect and ±100 for the full control effect
Target sequence (Q27686 whole entry, looked up): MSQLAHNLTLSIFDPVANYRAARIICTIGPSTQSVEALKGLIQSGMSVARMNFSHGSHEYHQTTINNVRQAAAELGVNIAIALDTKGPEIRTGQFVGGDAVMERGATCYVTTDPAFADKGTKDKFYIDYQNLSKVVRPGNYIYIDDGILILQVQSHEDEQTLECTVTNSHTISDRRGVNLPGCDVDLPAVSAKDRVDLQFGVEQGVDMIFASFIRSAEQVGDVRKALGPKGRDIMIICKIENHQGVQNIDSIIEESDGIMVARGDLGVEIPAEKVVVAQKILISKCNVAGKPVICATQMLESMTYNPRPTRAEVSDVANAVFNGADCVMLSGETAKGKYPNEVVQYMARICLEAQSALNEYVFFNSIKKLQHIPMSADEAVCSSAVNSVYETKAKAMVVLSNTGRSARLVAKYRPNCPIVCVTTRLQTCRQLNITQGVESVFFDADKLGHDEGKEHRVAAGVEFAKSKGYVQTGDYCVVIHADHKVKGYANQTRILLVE
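In 50 mM imidazole pH 7.2 with 7 mM MgCl2, LmPK (0.1 nM) turned over PEP (0.5 mM) and ADP (0.1 mM) for 1 h at room temperature. Luciferase read-out of ATP.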
Shiga inhibitor = inhibitors of Shiga toxin in Vero cells. Vero cells, Shiga toxin protein synthesis inhibition reporter. inhibition, % at 38.7 µM. 290,000 compounds, 9.2% hits. AID 2315; in the data active = inhibition mostly above about 28%, no sharp cut-off; inactive = mostly below about 43%; also: 0% is about no effect
Pf growth 96h = P. falciparum growth inhibition at 96 hours. P. falciparum luciferase reporter growth, 96 h. Potency, µM (top dose mostly 28.7 µM), inactives show top-dose activity change, negative = inhibition, actives largely listed as inhibitors. 320,000 compounds, 6.9% hits. AID 504834; also: potency is read from the fitted curve at half-maximal effect; % is scaled to controls: 0 for no effect and ±100 for the full control effect
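Cell-based qHTS: luciferase-tagged P. falciparum in erythrocytes (2% hematocrit, 0.05% parasitemia final) incubated with compounds for 96 hours, 37 C, 5% CO2; luciferase detection reagent then added and luminescence measured.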
Pf growth 48h = inhibits P. falciparum growth in the first generation, 48 h. P. falciparum luciferase growth in erythrocytes, 48 h. Potency, µM (series often up to 28.7 µM), for the others: top-dose activity change, negative = inhibition, actives largely listed as inhibitors. 310,000 compounds, 5.9% hits; also: potency is read from the fitted curve at half-maximal effect; % is scaled to controls: 0 for no effect and ±100 for the full control effect
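Cell-based growth assay: transgenic P. falciparum expressing firefly luciferase, cultured in red cells within RPMI 1640 containing 0.5% w/v Albumax, 24 mM bicarbonate and gentamycin. A drop in luciferase activity indicates inhibition.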
* = called active by the depositor; i = inactive; ? = inconclusive; . = not tested or not shown; + = active, no number; ! = not confirmed by another sample; [ ] = remark or other dose. In the library only some 22% were active in any assay of this set; here they are far more common. Unless noted, calls follow the shape of the dose curve; as a rule, active = well fitted inhibition curve with a large enough effect; inconclusive = small, poorly fitted or top-dose-only effect, or another doubt; inactive = no such curve, though single readings can be large or run the other way.

SMILES | CHX counter | LmPK inh | Shiga inhibitor | Pf growth 96h | Pf growth 48h
COC(=O)c1ccc2c(=O)[nH]c(CSc3nc(-c4ccc(F)cc4)cs3)nc2c1 | -4 | -1% | 2 | -2% | 7%
CCCCc1nc2cc(C(=O)NCc3cc(C)n(C)n3)ccc2o1 | 25* | 6% | 78* | 2% | 17%
OCCNc1nc(Nc2ccc(O)cc2)nc2ccccc12 | -3 | 8% | -5 | 5.2µM* | 1.7µM*
Cc1ccc(NC(=O)Nc2cnccn2)cc1C | 28* | 2% | 96* | ? | 40%
CC(=O)c1c(C)nc(-c2ccccc2)nc1N | 29* | 1% | 58* | 43% | 78%
O=C(/C=C/c1cccnc1)c1ccccc1O | -1 | -13% | -15 | -6% | -2%
Nc1nccc(-c2cc(-c3ccc(Cl)cc3Cl)no2)n1 | 42* | -21% | 54* | 23% | 398%
CCOc1ccccc1C(=O)Nc1nccs1 | -2 | 2% | 31 | 6.6µM* | 10%
O=C(Cn1c(=S)[nH]c2ccccc2c1=O)N1CCC2(CC1)OCCO2 | -3 | -2% | 13 | 40% | 9%
C/C(=N\NC(=O)c1ccccc1OCc1ccc(F)cc1)c1ccccn1 | . | . | . | 4.1µM* | 1.5µM*
N#CCc1c(C#N)c(N)nc(N2CCCC(CO)C2)c1C#N (stereo not drawn) | -1 | 3% | 17 | 27% | -6%
CCN1CCN(Cc2ccc(NC(=O)Nc3ccc(OC)cc3)cc2)CC1 | 21* | -8% | 42* | -10% | ?
O=C(CCC1CCCCC1)Nc1nncs1 | 2 | 3% | -14 | ? | 15%
COc1ccc(CC(=O)Nc2cc(C)ccn2)cc1 | 42* | 2% | 86* | -1% | 93%
CCC(=O)Nc1ccc(C(=O)Nc2cccc(C)n2)cc1 | 35* | -18% | 62* | 156% | 121%
O=C(C1CCCN(Cc2ccccc2)C1)N1CCCCC1 (stereo not drawn) | -2 | 1% | 16 | ? | .
Cc1cccc(OCCC(=O)NCC(=O)Nc2cccc(C)c2C)c1 | -2 | 1% | -13 | 31% | 14%
O=C(/C=C/c1ccc(Cl)c(Cl)c1)NCCCn1ccnc1 | 25* | -3% | 51* | ? | 2%
CC(/C=N/N1CCN(c2ccccc2)CC1)=C\c1ccco1 | 44* | 13µM* | 37 | i | 63%
O=P(O)(CCc1ccccn1)CN1CCOCC1 | -4 | 5% | 22 | 5.2µM* | .
CC(C)(C)C(=O)Nc1ccc(C(=O)NCc2cccnc2)cc1 | 30 | 8% | 25 | . | 40%
Cc1ccccc1-n1c(SCC(=O)NC(N)=O)nc2sc(-c3ccccc3)cc2c1=O | 18* | 6% | 24 | ? | ?
Cc1cc(NS(=O)(=O)c2ccc(NC(=O)c3cnc(Cl)c(Cl)c3)cc2)nc(C)n1 | . | . | . | -29% | ?
Cc1nn(C)cc1/C=N/NC(=O)Cn1cncn1 | 13 | -2% | 12 | 20% | 14%
CCOC(=O)c1cnn(-c2nc(-c3ccccc3)cs2)c1C(F)(F)F | 2 | 6% | 28 | 77% | 35%
SMILES | CHX counter | LmPK inh | Shiga inhibitor | Pf growth 96h | Pf growth 48h
CCN[C@@H]1C[C@H](C)S(=O)(=O)c2sc(S(N)(=O)=O)cc21 | . | . | . | ? | -16%
S=C(NC1CCCCC1)N1CCOCC1 | -2 | 3% | -12 | 24% | 7%
COc1ccc(CN(C(=O)c2cccs2)C(C(=O)NC2CCCCC2)c2ccc3ncccc3c2)cc1 (stereo not drawn) | -2 | -1% | -3 | 10µM* | ?
COc1ccc(NC(=O)CCCn2c(=O)oc3ccccc32)cc1Cl | 66* | -3% | 64* | 46% | 131%
COc1ccc(C(=O)Nc2nc(CC(=O)NCCc3ccccc3)cs2)cc1 | . | . | . | 31% | 16%
Cc1ccsc1-c1n[nH]c(=S)n1CC(C)C | -2 | 14µM* | -9 | 7% | 2%
Cc1ccc(NS(=O)(=O)c2c(C)noc2C)cc1 | -2 | -1% | -3 | -26% | 1%
Nc1cc(N)nc(SCc2cc([N+](=O)[O-])cc3c2OCOC3)n1 | 14 | 0% | 27 | ? | -11%
Clc1ccc2nc(CSCc3ccccc3)cn2c1 | 49* | -6% | 99* | 294% | 301%
CCOc1ccccc1N(CC(=O)NC1CCCC1)S(=O)(=O)c1ccc(C)cc1 | 6 | 9% | -6 | 27% | ?
COc1cccc(CNC(=O)CCS(=O)(=O)c2ccc3c(c2)oc(=O)n3C)c1 | -3 | 1% | -6 | 27% | -25%
Cc1ccc(-c2ccc(C(=O)O)[nH]2)cc1 | 20 | 0% | 38 | 6.6µM* | 30%
O=[N+]([O-])c1cc(O)c2ncccc2c1 | 22* | 13% | 30 | ? | ?
Cc1cc2sc3nc(=O)n(-c4ccccc4)c(=O)n3c2cc1C | 25* | -9% | 32* | 244% | 146%
Cc1cccc(NC(=O)CCCNC(=O)c2ccc(Cl)cc2)n1 | -3 | -12% | -6 | 11% | 1%
COc1ccc(NC(=O)Nc2ccc(C(=O)N3CCOCC3)cc2)cc1 | -1 | 0% | -6 | ? | 10%
CC(=O)N[C@@H](C=O)[C@@H](O)[C@H](O)[C@H](O)CO | -2 | . | -4 | . | .
O=P(c1ccccc1)(c1ccccc1)c1nc(-c2ccccc2)oc1NCc1ccccc1 | 13 | 12% | 23 | 9.3µM* | 5.9µM*
O=S(=O)(c1ccccc1)c1nc(-c2ccccc2)oc1NCc1cccnc1 | 6 | 1% | -13 | ? | 3%
CC(C)CNC(=O)Cn1nc(C(F)(F)F)c2c1CCCC2 | -5 | -7% | 5 | 10µM* | 20%
Cc1nc(C)c(C(=O)Nc2ccc(Oc3ccccc3)cc2)o1 | 26* | -9% | 25* | . | 78%
COc1ccc(CCNC(=O)CCS(=O)(=O)c2ccc3c(c2)oc(=O)n3C)cc1OC | -2 | -6% | -5 | 4.1µM* | ?
Cc1ccnc(NC(=O)Cn2c(=O)oc3ccccc32)c1 | 20* | 4% | 60* | 64% | 51%
Cc1ccc(S(=O)(=O)NNC(=O)c2sc(=S)n(C)c2C)cc1 | -2 | 1% | -5 | 15% | 14%
O=P(O)(CCc1ccccn1)CN1CCCCC1 | -2 | 1% | 0 | -5% | .
CCOc1ccc2nc(N3CCCC(C(=O)NCCCN4CCCCC4)C3)sc2c1 (stereo not drawn) | 20* | -13% | 36* | -20% | -10%
Cc1c(/C=C/C(=O)c2ccccc2O)cnn1C | 71* | -28% | + | 213% | 331%
O=C(Nc1ccc(Cl)c(Cl)c1)Nc1cc(S(=O)(=O)N2CCOCC2)ccc1N1CCCC1 | 1 | 0% | -2 | -2% | 3%
O=C(Nc1ccccc1-c1ccccc1)c1ccccc1Br | 0 | 1% | -9 | 0% | 0%

Screening data: PubChem, National Center for Advancing Translational Sciences (NCATS)
